Where “and” joins values, the source holds several entries; their conditions need not be identical. Equal entries are not always repeated. The whole screen tested about 5,500 compounds, of which about 2,000 (36%) were called active. Inconclusive results (about 18%) are left out. Rule as the data show it: active = normalized growth mostly below about 0.91 (no sharp cut-off); inconclusive = no clear call, values can overlap the other calls; inactive = mostly above about 0.92. The list shows a part of the results.
Assay: chemical genetic growth profiling, strain panel (AID 1159580);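 also: tested at 20 µM; growth read once vehicle control cultures reached saturation at 30 °C; 1 = growth at the plate median or of vehicle wells; lower values mean less growth of the strain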
Conditions: S. cerevisiae deletion strains, growth OD

Measured: normalized growth

O=C(N[C@@H](CO)[C@H](O)c1ccc([N+](=O)[O-])cc1)C(Cl)Cl
inactive: locus YAL013W, strain DEP1, active compounds read low 1 | locus YAL021C, strain ccr4, active compounds read low 1.01 | locus YAL026C, strain drs2, active compounds read low 1.03 | locus YAL030W, strain snc1, active compounds read low 0.999 | locus YBL061C, strain skt5, active compounds read low 0.995 | locus YBR009C, strain hhf1, active compounds read low 1.03 | locus YBR021W, strain FUR4, active compounds read low 1.03 | locus YBR023C, strain chs3, active compounds read low 1.02 | locus YBR171W, strain sec66, active compounds read low 1.02 | locus YBR229C, strain ROT2, active compounds read low 1 | locus YBR231C, strain swc5, active compounds read low 1.01 | locus YBR279W, strain paf1, active compounds read low 1.02 | locus YCL011C, strain gbp2, active compounds read low 1.02 | locus YCL016C, strain dcc1, active compounds read low 1.02 | locus YCL029C, strain bik1, active compounds read low 1.03 | locus YCL061C, strain MRC1, active compounds read low 0.998 | locus YCL069W, strain vba3, active compounds read low 1.02 | locus YCR088W, strain abp1, active compounds read low 1.02 | locus YDL005C, strain med2, active compounds read low 1 | locus YDL035C, strain GPR1, active compounds read low 0.997 | locus YDL040C, strain nat1, active compounds read low 1.01 | locus YDL074C, strain BRE1, active compounds read low 1.03 | locus YDL101C, strain DUN1, active compounds read low 1.01 | locus YDL134C, strain PPH21, active compounds read low 1 | locus YDL185W, strain tfp1, active compounds read low 1.01 | locus YDL192W, strain arf1, active compounds read low 1.01 | locus YDR001C, strain nth1, active compounds read low 1.02 | locus YDR069C, strain doa4, active compounds read low 1.02 | locus YDR101C, strain arx1, active compounds read low 1.01 | locus YDR137W, strain rgp1, active compounds read low 1.03 | locus YDR150W, strain NUM1, active compounds read low 0.997 | locus YDR159W, strain sac3, active compounds read low 0.982 | locus YDR162C, strain NBP2, active compounds read low 1 | locus YDR195W, strain ref2 1.09 | locus YDR297W, strain sur2, active compounds read low 1.02 | locus YDR318W, strain mcm21, active compounds read low 1.01 | locus YDR334W, strain swr1, active compounds read low 1 | locus YDR335W, strain msn5, active compounds read low 1.01 | locus YDR388W, active compounds read low 1.01 | locus YDR392W, strain spt3, active compounds read low 0.981 | locus YDR502C, strain sam2, active compounds read low 1.01 | locus YEL003W, strain gim4, active compounds read low 1.01 | locus YEL037C, strain rad23, active compounds read low 1.01 | locus YEL061C, strain CIN8 (second series), active compounds read low 1.02 | locus YEL061C, strain CIN8, active compounds read low 0.996 | locus YER015W, strain faa2, active compounds read low 1.02 | locus YER016W, strain bim1, active compounds read low 1.01 | locus YER110C, active compounds read low 1.01 | locus YER111C, strain swi4, active compounds read low 1.02 | locus YER155C, strain BEM2 (second series), active compounds read low 0.993 | locus YER155C, strain BEM2, active compounds read low 1 | locus YER167W, strain BCK2, active compounds read low 0.987 | locus YFR010W, strain ubp6, active compounds read low 1.02 | locus YGL078C, strain dbp3, active compounds read low 1 | locus YGL086W, strain mad1, active compounds read low 0.994 | locus YGL167C, strain pmr1, active compounds read low 1.01 | locus YGL173C, strain kem1, active compounds read low 1.03 | locus YGL227W, strain vid30, active compounds read low 1.04 | locus YGL240W, strain doc1, active compounds read low 0.983 | locus YGL248W, strain PDE1, active compounds read low 0.998 | locus YGL253W, strain hxk2, active compounds read low 1.03 | locus YGR078C, strain PAC10, active compounds read low 1.02 | locus YGR135W, strain pre9, active compounds read low 1.01 | locus YGR229C, strain SMI1, active compounds read low 0.994 | locus YGR252W, strain gcn5, active compounds read low 0.947 | locus YHR013C, strain ard1, active compounds read low 1.01 | locus YHR027C, strain rpn1, active compounds read low 1.02 | locus YHR030C, strain SLT2, active compounds read low 0.998 and 0.975 | locus YHR079C, strain IRE1 (second series), active compounds read low 1.02 | locus YHR079C, strain IRE1, active compounds read low 1 | locus YHR094C, strain hxt1, active compounds read low 1.01 | locus YHR129C, strain ARP1, active compounds read low 1.01 | locus YHR142W, strain chs7, active compounds read low 1.05 | locus YHR200W, strain rpn10, active compounds read low 1.01 | locus YIL066C, strain RNR3, active compounds read low 1.01 | locus YIL073C, strain SPO22, active compounds read low 0.964 | locus YIL125W, strain kgd1, active compounds read low 0.998 | locus YIR030C, strain dcg1, active compounds read low 1.01 | locus YJL092W, strain hpr5, active compounds read low 1.02 | locus YJL095W, strain BCK1 (second series), active compounds read low 1.02 | locus YJL095W, strain BCK1, active compounds read low 1.04 and 0.945 | locus YJL115W, strain asf1, active compounds read low 1.01 | locus YJL129C, strain trk1, active compounds read low 1.01 | locus YJL134W, strain LCB3, active compounds read low 1 | locus YJL154C, strain vps35, active compounds read low 1.03 | locus YJL164C, strain tpk1, active compounds read low 1.03 | locus YJL166W, strain qcr8, active compounds read low 1.02 | locus YJL168C, strain set2, active compounds read low 1.01 | locus YJL187C, strain SWE1 (second series), active compounds read low 1.02 | locus YJR043C, strain POL32, active compounds read low 1.03 | locus YJR066W, strain TOR1, active compounds read low 0.962

Reference: PubChem BioAssay AID1159580 (chemical genetic matrix, 2015)
